PubChem BioAssay (NCATS)
Several values for one entry are separate records, joined by “and”; a condition that tells them apart may be missing. Identical values can stand only once. Inconclusive results are not listed. Activity calls are given as the source filed them. Unless noted, the call rests on the fitted dose curve; in most records, active means well fitted curve in the direction sought with a large enough effect; inconclusive means small, poorly fitted or top-dose-only effect, or another doubt; inactive means no such curve, though single readings can be large; an effect the other way counts as inactive or inconclusive.

Assays:
[1] = Cell Viability - SK-N-SH (AID 435; calls by dose curve;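 further: potency means the concentration at half of the fitted maximal effect; compound exposure lasted 40 h at 37 °C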); details: SK-N-SH neuroblastoma cell viability qHTS
Summary of the method: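 SK-N-SH neuroblastoma cells (1500/well) treated 40 h at 37 °C in complete medium; viability read as cellular ATP by CellTiter-Glo luminescence. Normalized to DMSO and 100 uM tamoxifen; AC50 from Hill fits of qHTS concentration-response.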

[2] = Cell Viability - SH-SY5Y (AID 544); details: SH-SY5Y neuroblastoma cell viability; viability change, negative = cytotoxic: at 92.2 µM (top of the series); further: nearly all actives have a fitted effect of over 55% in size
Summary of the method: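 SH-SY5Y human neuroblastoma cells (1500/well) incubated 5 h, then compound-treated 40 h at 37 °C in complete medium. Viability read as intracellular ATP by CellTiter-Glo luminescence after 20 min; AC50 from Hill-equation fits of qHTS concentration-response.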

[3] = Cell Viability - Renal Proximal Tubule (AID 545); details: renal proximal tubule cells viability; series mostly up to 91.7 µM; further: nearly all actives have a fitted effect of over 40% in size
Summary of the method: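 Rat renal proximal tubule primary cells, 1000/well, exposed to compounds for 40 hr at 37 °C in complete medium; cellular ATP read by CellTiter-Glo luminescence. AC50 from concentration-response fitted with standard Hill equation.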

[4] = Cellular Toxicity (caspase-3) HepG2 (AID 654); details: HepG2 caspase-3 activation, luminescence, 0% = DMSO only, 100% = tamoxifen; series mostly up to 92.2 µM;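 further: cells exposed to compound for 16 hours before reading; 0% = DMSO alone and 100% = caspase signal from 100 µM tamoxifen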
Summary of the method: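 HepG2 cells (1500/well) were treated 16 h at 37 °C in complete medium, then caspase 3/7 activity was read by Caspase-Glo luminescence. Data were normalized to DMSO and 100 uM tamoxifen; AC50 came from Hill-equation fits of qHTS concentration-response.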

[5] = Cellular Toxicity (caspase-3) SHSY5Y (AID 657); details: SH-SY5Y caspase-3 activation, DMSO zero, 10 µM staurosporine = 100%; series mostly up to 91.7 µM
Summary of the method: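 SH-SY5Y human neuroblastoma cells, 1500/well, exposed to compound for 16 hours at 37 °C in complete medium. Caspase-3/7 activity read by Caspase-Glo luminescence after 1 hr at room temperature, normalized to DMSO and 10 uM staurosporine; AC50 from Hill fit.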

[6] = Cellular Toxicity (caspase-3) N2a (AID 665); details: N2a cells, luminescence, normalized: DMSO 0%, 10 µM staurosporine 100%; series mostly up to 92.2 µM;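 further: compound exposure lasted 16 h at 37 °C before readout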
Summary of the method: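 Mouse N2a neuroblastoma cells, 1500 per well, treated 16 h at 37 °C in complete medium; caspase-3/7 activity by Caspase-Glo luminescence after 1 h. Normalized to DMSO and 10 uM staurosporine; AC50 from Hill fits.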

[7] = MultiTox-Fluor Cytotoxicity Assay - LYMP1-002 - Live Cells (AID 955); details: LYMP1-002 lymphoblastoid live-cell protease fluorescence viability; series mostly up to 46.1 µM; further: on the % scale 0 is the no-effect control and ±100 the full control effect
Summary of the method: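 Human lymphoblastoid LYMP1-002 cells, 2500/well, treated 16 h at 37 C in complete medium. Live-cell protease activity via GF-AFC fluorescence (Ex/Em 405/510) after 60 min reagent incubation; AC50 from Hill fits.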

[8] = Cell Viability - LYMP2-009 (AID 968); details: LYMP2-009 lymphoblastoid cell viability; series mostly up to 92.2 µM;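 further: 0% = DMSO alone and the full-kill end = tetraoctylammonium bromide at 92 µM; nearly all actives have a fitted effect of over 55% in size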
[9] = Cell Viability - LYMP2-011 (AID 969); details: LYMP2-011 lymphoblastoid cells viability; series mostly up to 92.2 µM;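 further: cells exposed to compound for 24 hours; 0% = DMSO only and full inhibition = 92 µM tetraoctylammonium bromide; nearly all actives have a fitted effect of over 60% in size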
Summary of the method: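 2500 cells/well in complete medium, compound-treated 24 h at 37 C. Viability read as intracellular ATP by CellTiter-Glo luminescence after 30 min at room temperature. AC50 from Hill fits of qHTS concentration-response data.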

[10] = Cell Viability - LYMP2-025 (AID 976); details: LYMP2-025 lymphoblastoid cell viability; series mostly up to 92.2 µM;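 further: plate controls were DMSO only for no effect and tetraoctylammonium bromide control for full effect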
Summary of the method: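 Human lymphoblastoid LYMP2-025 cells, 2500/well, exposed 24 h at 37 C in complete medium in 1536-well qHTS. Viability as cellular ATP by CellTiter-Glo luminescence; AC50 from Hill fits of concentration-response data.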

[11] = Cell Viability - LYMP2-008 (AID 980); details: LYMP2-008 lymphoblastoid cell viability, qHTS; series mostly up to 92.2 µM; further: on the % scale 0 is the no-effect control and ±100 the full control effect; nearly all actives have a fitted effect of over 60% in size
Summary of the method: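 LYMP2-008 lymphoblastoid cells (2500/well) plated 5 h, then treated 24 h at 37 C in complete medium. Viability read as intracellular ATP by CellTiter-Glo luminescence after 30 min at room temperature; AC50 from Hill fits.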

[12] = Cell Viability - LYMP2-012 (AID 982); details: LYMP2-012 lymphoblastoid cell viability qHTS; series mostly up to 92.2 µM;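 further: cellular ATP by luciferase luminescence where a drop means cytotoxicity; cells exposed to compound for one day before reading; 0% = DMSO only and full loss = 92 µM tetraoctylammonium bromide; nearly all actives have a fitted effect of over 55% in size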
[13] = Cell Viability - LYMP1-002 - Assay at 24 hr (AID 993); details: LYMP1-002 lymphoblastoid cells viability; series mostly up to 92.2 µM; further: on the % scale 0 is the no-effect control and ±100 the full control effect
Summary of the method: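 Human lymphoblastoid LYMP1-002 cells (2500/well) treated 24 h at 37 °C; viability as intracellular ATP by CellTiter-Glo luminescence. Tetraoctylammonium bromide as positive control; AC50 from Hill-equation fits of qHTS concentration-response.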

[14] = target: Peroxisome proliferator-activated receptor gamma (Homo sapiens) (UniProt P37231); test: qHTS assay for small molecule agonists of peroxisome proliferator-activated receptor gamma signaling (AID 588536; active means well fitted curve in the direction sought with a large enough effect in the signal ratio, with a control signal flat, not every such curve was filed as active; the % refers to the signal ratio;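 further: 0% = DMSO basal wells and 100% = rosiglitazone at 2 µM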); details: HEK293 PPARg-UAS-bla, beta-lactamase ratio, 16 h, percent of rosiglitazone response, DMSO as zero; series mostly up to 76.7 µM
Summary of the method: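 PPAR-gamma-UAS-bla HEK293 cells in medium with 1% charcoal/dextran-treated FBS were exposed to compounds for 16 h at 37 C. Beta-lactamase activity was read with CCF4 substrate (405 nm excitation, 460/530 nm emission).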

[15] = target: Vitamin D3 receptor (Homo sapiens) (UniProt P11473); test: qHTS assay for small molecule agonists of vitamin D receptor signaling (AID 588543; calls by dose curve;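 further: 0% = DMSO basal and 100% = reference agonist control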); details: HEK293T VDR-UAS-bla, beta-lactamase ratio, 16 h; series mostly up to 76.8 µM
Summary of the method: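 VDR-UAS-bla HEK293T cells, 2000/well, 2% charcoal-stripped FBS; compound titration 16 h at 37 C; CCF4 beta-lactamase ratio read. Normalized to 50 nM 1-alpha,25-dihydroxyvitamin D3 (100%) and DMSO; Hill fit gives EC50, efficacy.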

[16] = target: Retinoic acid receptor RXR-alpha (Homo sapiens) (UniProt P19793); test: qHTS assay for small molecule antagonists of retinoid X receptor alpha signaling (AID 588546; active means well fitted inhibition curve with a large enough effect in the signal ratio, with a control signal flat, not every such curve was filed as active; the % refers to the signal ratio;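 further: cells stimulated with 9-cis-retinoic acid as agonist; on the % scale 0 is the no-effect control and ±100 the full control effect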); details: HEK293T RXRa-UAS-bla, beta-lactamase ratio, antagonist mode
Summary of the method: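 Beta-lactamase reporter inhibition, read as CCF4 fluorescence ratio (ex 405, em 460/530 nm) after 2 h at RT. HEK293T UAS-bla cells, 2500/well, were stimulated with 9-cis-RA at 500 or 100 nM final alongside test compound for 18 h at 37 C.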

[17] = qHTS assay for environmental chemicals that activate the Aryl hydrocarbon Receptor (AhR) signaling pathway (AID 651777); details: 1A2-DRE human hepatoma cells, luciferase, 24 h; activation: active compounds read high; further: % of control where 0% means no effect; nearly all actives have a fitted effect of over 15% in size
Summary of the method: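 AhR activation is scored as a rise in luciferase from a stable DRE–CYP1A2 promoter construct in human hepatoma cells. Treatment lasts 24 hr at 37 C; detection uses One-Glo after 30 min at room temperature.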

[18] = target: Nuclear receptor subfamily 1 group I member 2 (Rattus norvegicus) (UniProt Q9R1A7); test: qHTS assay for small molecule activators of the rat pregnane X receptor (rPXR) signaling pathway (AID 651751; call rule not given here; further: 0% is about no effect); details: rPXR reporter cells, luciferase (One-Glo), 24 h
[19] = target: Mitogen-activated protein kinase 10 (Mus musculus) (UniProt Q61831); test: JNK3 AlphaScreen Assay (AID 530; active means well fitted curve in either direction with a large enough effect, not every such curve was filed as active;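 further: kinase came from lysate of stimulated human HepG2 cells; signal reports phosphorylation of biotinylated GST-cJun 1-79 at Ser73 with 10 µM ATP; on the % scale 0 is the no-effect control and ±100 the full control effect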); details: JNK3 lysate, c-Jun phosphorylation; series mostly up to 57.1 µM
Summary of the method: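 Inhibitors reduce antibody binding to phosphorylated biotin-cJun, lowering AlphaScreen luminescence. Lysates from HepG2 cells pre-activated by IL-1beta plus TNF-alpha supplied JNK3; compounds were titrated.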

[20] = Cell Viability - Mesenchymal (AID 546); details: mesenchymal cells viability, qHTS; series mostly up to 91.7 µM;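 further: cells exposed to compound for 40 hours before reading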
Summary of the method: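 Normal human renal glomerulus-derived kidney mesenchymal cells, 1000 per well in complete medium, were treated with compounds for 40 hr at 37 °C. Viability was read as intracellular ATP by CellTiter-Glo luminescence; AC50 values came from Hill-equation fits of qHTS concentration-response data.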

Vitamin D3 receptor (Homo sapiens), sequence (P11473 whole entry, looked up): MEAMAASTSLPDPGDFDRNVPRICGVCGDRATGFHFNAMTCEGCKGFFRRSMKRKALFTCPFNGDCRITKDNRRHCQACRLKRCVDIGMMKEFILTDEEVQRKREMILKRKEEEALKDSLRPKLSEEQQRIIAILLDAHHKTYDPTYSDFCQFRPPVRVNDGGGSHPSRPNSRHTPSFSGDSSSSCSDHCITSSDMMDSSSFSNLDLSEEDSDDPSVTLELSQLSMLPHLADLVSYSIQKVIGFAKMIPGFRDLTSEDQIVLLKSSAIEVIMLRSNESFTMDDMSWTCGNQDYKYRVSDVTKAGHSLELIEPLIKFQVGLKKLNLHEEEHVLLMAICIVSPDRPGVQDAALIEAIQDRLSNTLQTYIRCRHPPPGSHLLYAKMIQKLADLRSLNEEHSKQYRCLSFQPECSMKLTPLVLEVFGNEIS
Retinoic acid receptor RXR-alpha (Homo sapiens), sequence (P19793 whole entry, looked up): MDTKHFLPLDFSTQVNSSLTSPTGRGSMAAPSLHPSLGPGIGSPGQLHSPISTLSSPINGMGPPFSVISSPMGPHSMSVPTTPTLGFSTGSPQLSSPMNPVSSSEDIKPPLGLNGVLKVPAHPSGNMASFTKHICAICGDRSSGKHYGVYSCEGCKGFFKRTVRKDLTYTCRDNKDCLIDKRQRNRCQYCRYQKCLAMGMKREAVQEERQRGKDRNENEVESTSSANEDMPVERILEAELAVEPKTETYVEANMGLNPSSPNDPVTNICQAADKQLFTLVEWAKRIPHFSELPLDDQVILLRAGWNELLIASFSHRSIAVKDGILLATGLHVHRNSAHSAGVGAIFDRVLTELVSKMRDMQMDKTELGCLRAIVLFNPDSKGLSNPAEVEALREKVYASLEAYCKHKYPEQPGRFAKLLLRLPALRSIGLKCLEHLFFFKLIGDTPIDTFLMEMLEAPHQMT
Peroxisome proliferator-activated receptor gamma (Homo sapiens), sequence (P37231 whole entry, looked up): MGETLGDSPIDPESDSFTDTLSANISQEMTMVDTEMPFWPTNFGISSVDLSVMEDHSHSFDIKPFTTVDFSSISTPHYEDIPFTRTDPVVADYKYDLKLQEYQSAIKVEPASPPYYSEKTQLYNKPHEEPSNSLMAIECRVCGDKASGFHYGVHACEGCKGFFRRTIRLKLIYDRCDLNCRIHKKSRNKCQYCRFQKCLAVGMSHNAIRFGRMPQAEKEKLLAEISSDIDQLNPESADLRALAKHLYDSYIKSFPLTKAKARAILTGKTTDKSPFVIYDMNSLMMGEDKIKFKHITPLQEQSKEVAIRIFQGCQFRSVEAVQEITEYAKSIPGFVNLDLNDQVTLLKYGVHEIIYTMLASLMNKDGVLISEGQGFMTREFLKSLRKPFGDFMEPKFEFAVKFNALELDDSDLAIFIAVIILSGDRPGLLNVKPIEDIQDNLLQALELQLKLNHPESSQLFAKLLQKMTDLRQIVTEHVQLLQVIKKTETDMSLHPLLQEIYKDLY
Nuclear receptor subfamily 1 group I member 2 (Rattus norvegicus), sequence (Q9R1A7 whole entry, looked up): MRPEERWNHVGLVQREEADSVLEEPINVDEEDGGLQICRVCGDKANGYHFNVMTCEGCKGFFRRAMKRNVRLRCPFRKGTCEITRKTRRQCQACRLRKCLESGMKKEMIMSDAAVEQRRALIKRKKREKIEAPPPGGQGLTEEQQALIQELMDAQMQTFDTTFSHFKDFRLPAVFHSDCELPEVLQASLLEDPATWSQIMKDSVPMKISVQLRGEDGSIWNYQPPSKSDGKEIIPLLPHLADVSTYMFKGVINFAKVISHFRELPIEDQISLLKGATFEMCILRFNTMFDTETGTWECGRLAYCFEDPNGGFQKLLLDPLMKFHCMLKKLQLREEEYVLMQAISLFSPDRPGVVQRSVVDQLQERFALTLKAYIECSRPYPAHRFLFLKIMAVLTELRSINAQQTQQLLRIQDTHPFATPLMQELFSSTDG

ClCC(Cl)Cl
inactive: Potency [1] > 92 µM | Potency [2] | outcome [3] | outcome [4] | outcome [5] | outcome [6] | outcome [7] | Potency [8] | Potency [9] | Potency [10] | Potency [11] | Potency [12] | Potency [13] | outcome [14] | outcome [15] | max response [16] 7.8% | activation [17] 1.04% | max response [18] -0.324%

O=C(O)C(Cl)Br (stereo not given)
inactive: Potency [19] | Potency [2] | outcome [3] | Potency [20] | outcome [4] | outcome [5] | outcome [6] | outcome [7] | Potency [8] | Potency [9] | Potency [10] | Potency [11] | Potency [12] | Potency [13] | outcome [14] | outcome [15] | max response [16] 0.341% | activation [17] 0.968% | max response [18] -1.1%

O=S(=O)(O)F
inactive: Potency [1] > 92 µM | Potency [19] | Potency [2] | outcome [3] | Potency [20] | outcome [4] | outcome [7] | Potency [8] | Potency [10] | Potency [11] | Potency [13] | outcome [14] | outcome [15] | max response [16] 39.7% | activation [17] 0.54% | max response [18] 0.583%

[O-][Cl+]O
inactive: Potency [1] > 92 µM | Potency [19] | Potency [2] | outcome [3] | Potency [20] | outcome [4] | outcome [5] | outcome [6] | outcome [7] | Potency [8] | Potency [9] | Potency [10] | Potency [11] | Potency [12] | Potency [13] | outcome [14] | outcome [15] | max response [16] 22.2% | activation [17] 0.878%

BrCC(Br)C1CCC(Br)C(Br)C1 (stereo not given)
inactive: Potency [1] > 92 µM | outcome [3] | Potency [20] | outcome [4] | outcome [5] | outcome [6] | outcome [7] | Potency [8] | Potency [9] | Potency [10] | Potency [12] | outcome [14] | max response [16] 18% | activation [17] -0.172% | max response [18] -6.51%

CCN(CC)CCO
inactive: Potency [1] > 92 µM | Potency [19] | Potency [2] | outcome [3] | Potency [20] | outcome [4] | outcome [5] | outcome [7] | Potency [8] | Potency [9] | Potency [11] | Potency [12] | outcome [14] | max response [16] 35.6% | activation [17] 3.62% | max response [18] 0.466%

CNC(=O)O/N=C/C(C)(C)S(C)=O (stereo not given)
inactive: Potency [1] > 92 µM | Potency [19] | outcome [3] | Potency [20] | outcome [4] | outcome [5] | outcome [6] | outcome [7] | Potency [8] | Potency [9] | Potency [10] | Potency [11] | Potency [12] | Potency [13] | outcome [14] | outcome [15] | max response [16] 12.4% and -11.4% | max response [18] 6.61% and 1.92%

CCCN(CCC)c1c([N+](=O)[O-])cc(C(F)(F)F)cc1[N+](=O)[O-]
inactive: Potency [1] > 92 µM | Potency [2] | outcome [3] | Potency [20] | outcome [4] | outcome [5] | outcome [6] | outcome [7] | Potency [8] | Potency [9] | Potency [10] | Potency [12] | Potency [13] | outcome [14] | outcome [15] | max response [16] 0.285% and -10.3% | activation [17] 0.344% and 0.563%

O=P(OCCCl)(OCCCl)OCCCl
inactive: Potency [1] > 92 µM | Potency [19] | Potency [2] | outcome [3] | Potency [20] | outcome [4] | outcome [6] | outcome [7] | Potency [8] | Potency [9] | Potency [10] | Potency [12] | Potency [13] | outcome [14] | outcome [15] | max response [16] 7.26% | activation [17] 0.332% | max response [18] 6.23%

C=CCc1cc(OC)c2c(c1)OCO2
inactive: Potency [19] | Potency [2] | outcome [3] | Potency [20] | outcome [4] | outcome [5] | outcome [6] | outcome [7] | Potency [8] | Potency [9] | Potency [10] | Potency [11] | Potency [12] | Potency [13] | outcome [14] | outcome [15] | max response [16] 9.86% | activation [17] 0.0584% | max response [18] -3.31%
